In PubChem BioAssay AID1159580 (chemical genetic matrix, 2015):
Where “and” joins values, the source holds several entries; their conditions need not be identical. Identical values can stand only once. In all, about 5,500 compounds went through this assay and about 2,000 (36%) were called active. About 18% were inconclusive and are not listed. Cut-off read from the data, not from the text of the source: active = normalized growth mostly below about 0.91 (no sharp cut-off); inconclusive = no clear call, values can overlap the other calls; inactive = mostly above about 0.92. The list shows a part of the results.

Test: chemical genetic growth profiling, strain panel (AID 1159580);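 note: tested at 20 µM; growth read once vehicle control cultures reached saturation at 30 °C; 1 = growth at the plate median or of vehicle wells; lower values mean less growth of the strain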
Conditions: S. cerevisiae deletion strains, growth OD
[1] = locus YDR150W, strain NUM1, hits give low values
[2] = locus YGR078C, strain PAC10, hits give low values
[3] = locus YJR075W, strain HOC1, hits give low values
[4] = locus YMR307W, strain GAS1, hits give low values
[5] = locus YNL153C, strain GIM3, hits give low values
[6] = locus YPL241C, strain CIN2, hits give low values

Measured: normalized growth

CC(=O)c1c(O)c(C)c(O)c(Cc2c(O)c3c(c(C(=O)/C=C/c4ccccc4)c2O)OC(C)(C)C=C3)c1O
inactive: locus YAL013W, strain DEP1, hits give low values 0.909 | locus YAL040C, strain CLN3, hits give low values 1 | locus YDR363W, strain ESC2, hits give low values 0.999 | locus YER002W, strain NOP16, hits give low values 1.06 | [2] 0.989 | locus YGR229C, strain SMI1, hits give low values 0.876 | [5] 0.857 | locus YNL175C, strain NOP13, hits give low values 1.06 | locus YNL197C, strain WHI3, hits give low values 1.01 | locus YNL224C, strain SQS1, hits give low values 1.01 | locus YOR083W, strain WHI5 (second series), hits give low values 0.898
active: locus YCL061C, strain MRC1 (second series), hits give low values 0.917 | [1] 0.883 | [3] 0.877 | [4] 0.877 | locus YPL055C, strain LGE1, hits give low values 0.881 | [6] 0.902

COc1ccc(C(=O)CC(=O)O)c2c1C=CC(C)(C)O2
inactive: locus YAL021C, strain ccr4, hits give low values 1 | locus YAL026C, strain drs2, hits give low values 1 | locus YAL030W, strain snc1, hits give low values 0.992 | locus YBL061C, strain skt5, hits give low values 0.999 | locus YBR009C, strain hhf1, hits give low values 1.01 | locus YBR021W, strain FUR4, hits give low values 0.986 | locus YBR023C, strain chs3, hits give low values 1.01 | locus YBR171W, strain sec66, hits give low values 0.986 | locus YBR229C, strain ROT2, hits give low values 0.983 | locus YBR231C, strain swc5, hits give low values 0.987 | locus YBR279W, strain paf1, hits give low values 1.01 | locus YCL011C, strain gbp2, hits give low values 1.01 | locus YCL016C, strain dcc1, hits give low values 1.02 | locus YCL029C, strain bik1, hits give low values 0.997 | locus YCL061C, strain MRC1, hits give low values 1 | locus YCL069W, strain vba3, hits give low values 1.01 | locus YCR088W, strain abp1, hits give low values 0.995 | locus YDL005C, strain med2, hits give low values 0.983 | locus YDL035C, strain GPR1, hits give low values 1.02 | locus YDL040C, strain nat1, hits give low values 1 | locus YDL074C, strain BRE1, hits give low values 1 | locus YDL101C, strain DUN1, hits give low values 1.01 | locus YDL185W, strain tfp1, hits give low values 0.988 | locus YDL192W, strain arf1, hits give low values 0.996 | locus YDR001C, strain nth1, hits give low values 0.995 | locus YDR069C, strain doa4, hits give low values 0.984 | locus YDR101C, strain arx1, hits give low values 0.995 | locus YDR137W, strain rgp1, hits give low values 1.03 | [1] 0.999 | locus YDR159W, strain sac3, hits give low values 0.956 | locus YDR162C, strain NBP2, hits give low values 1.06 | locus YDR195W, strain ref2 0.962 | locus YDR297W, strain sur2, hits give low values 0.997 | locus YDR318W, strain mcm21, hits give low values 0.997 | locus YDR334W, strain swr1, hits give low values 0.997 | locus YDR335W, strain msn5, hits give low values 1.01 | locus YDR388W, hits give low values 1.01 | locus YDR392W, strain spt3, hits give low values 0.96 | locus YDR502C, strain sam2, hits give low values 1.02 | locus YEL003W, strain gim4, hits give low values 0.999 | locus YEL037C, strain rad23, hits give low values 0.999 | locus YEL061C, strain CIN8, hits give low values 0.998 | locus YER015W, strain faa2, hits give low values 1.01 | locus YER016W, strain bim1, hits give low values 0.99 | locus YER110C, hits give low values 0.977 | locus YER111C, strain swi4, hits give low values 1 | locus YER155C, strain BEM2 (second series), hits give low values 0.99 | locus YER155C, strain BEM2, hits give low values 0.983 | locus YER167W, strain BCK2, hits give low values 0.993 | locus YFR010W, strain ubp6, hits give low values 0.994 | locus YGL078C, strain dbp3, hits give low values 0.994 | locus YGL086W, strain mad1, hits give low values 0.99 | locus YGL167C, strain pmr1, hits give low values 0.994 | locus YGL173C, strain kem1, hits give low values 0.99 | locus YGL227W, strain vid30, hits give low values 0.981 | locus YGL240W, strain doc1, hits give low values 1.02 | locus YGL248W, strain PDE1, hits give low values 1 | locus YGL253W, strain hxk2, hits give low values 1 | [2] 1.03 | locus YGR135W, strain pre9, hits give low values 0.992 | locus YGR252W, strain gcn5, hits give low values 0.979 | locus YHR013C, strain ard1, hits give low values 1.02 | locus YHR027C, strain rpn1, hits give low values 0.982 | locus YHR030C, strain SLT2, hits give low values 0.997 | locus YHR079C, strain IRE1 (second series), hits give low values 0.991 | locus YHR079C, strain IRE1, hits give low values 0.987 | locus YHR094C, strain hxt1, hits give low values 1 | locus YHR129C, strain ARP1, hits give low values 0.998 | locus YHR142W, strain chs7, hits give low values 1 | locus YHR200W, strain rpn10, hits give low values 0.987 | locus YIL066C, strain RNR3, hits give low values 1.02 | locus YIL073C, strain SPO22, hits give low values 1.04 | locus YIL125W, strain kgd1, hits give low values 1.01 | locus YIR030C, strain dcg1, hits give low values 0.993 | locus YJL092W, strain hpr5, hits give low values 1 | locus YJL095W, strain BCK1 (second series), hits give low values 0.99 | locus YJL095W, strain BCK1, hits give low values 1.05 and 1.08 | locus YJL115W, strain asf1, hits give low values 1 | locus YJL129C, strain trk1, hits give low values 1 | locus YJL134W, strain LCB3, hits give low values 0.995 | locus YJL154C, strain vps35, hits give low values 0.996 | locus YJL164C, strain tpk1, hits give low values 1.01 | locus YJL166W, strain qcr8, hits give low values 1 | locus YJL168C, strain set2, hits give low values 0.998 | locus YJL187C, strain SWE1 (second series), hits give low values 1.02 | locus YJL187C, strain SWE1, hits give low values 1.01 | locus YJR043C, strain POL32, hits give low values 1.04 | locus YJR066W, strain TOR1, hits give low values 0.949 | [3] 1.02 | locus YKL009W, strain mrt4, hits give low values 1.03 | locus YKL068W, hits give low values 0.992 | locus YKL085W, strain MDH1 (second series), hits give low values 1 | locus YKL085W, strain MDH1, hits give low values 1 | locus YKL160W, strain elf1, hits give low values 1.01 | locus YKL190W, strain CNB1, hits give low values 0.994 | locus YKR001C, strain vps1, hits give low values 0.994 | locus YKR026C, strain gcn3, hits give low values 0.995 | locus YKR091W, strain srl3, hits give low values 0.997 | locus YLL001W, strain dnm1, hits give low values 1.01 | locus YLL026W, hits give low values 1 | locus YLL041C, strain sdh2, hits give low values 1.01 | locus YLR027C, strain aat2, hits give low values 1.01 | locus YLR039C, strain RIC1, hits give low values 1.08 | locus YLR058C, strain SHM2, hits give low values 0.996 | locus YLR102C, strain apc9, hits give low values 0.992 | locus YLR113W, strain HOG1, hits give low values 1.07 | locus YLR221C, strain rsa3, hits give low values 0.99 | locus YLR258W, strain gsy2, hits give low values 1 | locus YLR262C, strain YPT6 (second series), hits give low values 1.03 | locus YLR262C, strain YPT6, hits give low values 1.06 | locus YLR268W, strain sec22, hits give low values 1.01 | locus YLR320W, strain mms22, hits give low values 0.987 | locus YLR330W, strain CHS5, hits give low values 0.995 | locus YLR342W, strain FKS1 (second series), hits give low values 1 | locus YLR342W, strain FKS1, hits give low values 0.999 | locus YLR357W, strain rsc2, hits give low values 0.959 | locus YLR370C, strain arc18, hits give low values 1.03 | locus YLR371W, strain rom2, hits give low values 0.997 | locus YLR384C, strain iki3, hits give low values 0.99 | locus YLR418C, strain cdc73, hits give low values 0.998 | locus YML016C, strain PPZ1, hits give low values 0.99 | locus YML032C, strain rad52, hits give low values 1 | locus YML120C, strain ndi1, hits give low values 1.01 | locus YML124C, strain tub3, hits give low values 0.997 | locus YMR058W, strain fet3, hits give low values 1.01 | locus YMR078C, strain ctf18, hits give low values 0.977 | locus YMR125W, strain sto1, hits give low values 0.994 | locus YMR129W, hits give low values 1 | locus YMR205C, strain PFK2, hits give low values 1.01 | locus YMR223W, strain ubp8, hits give low values 1.01 | locus YMR231W, strain pep5, hits give low values 0.994 | locus YMR263W, strain SAP30, hits give low values 1.01 | [4] 0.939 | locus YNL067W, strain RPL9B, hits give low values 1.04 | locus YNL071W, strain lat1, hits give low values 1.01 | [5] 1.04 | locus YNL183C, strain NPR1, hits give low values 0.995 | locus YNL209W, strain ssb2, hits give low values 1.01 | locus YNL233W, strain BNI4, hits give low values 1.03 | locus YNL248C, strain rpa49, hits give low values 0.903 | locus YNL250W, strain rad50, hits give low values 0.981 | locus YNL271C, strain bni1, hits give low values 0.984 | locus YNL298W, strain CLA4, hits give low values 0.979 | locus YNL307C, strain MCK1, hits give low values 0.99 | locus YNL322C, strain KRE1 (second series), hits give low values 1.01 | locus YNL322C, strain KRE1, hits give low values 0.998 | locus YNR049C, strain mso1, hits give low values 1.02 | locus YNR052C, strain pop2, hits give low values 0.985 | locus YOL006C, strain TOP1, hits give low values 1.11 | locus YOL012C, strain htz1 0.738 | locus YOL147C, strain pex11, hits give low values 0.993 | locus YOR001W, strain rrp6, hits give low values 0.971 | locus YOR061W, strain CKA2, hits give low values 0.993 | locus YOR069W, strain VPS5, hits give low values 0.989 | locus YOR070C, strain gyp1, hits give low values 1 | locus YOR080W, strain dia2, hits give low values 0.994 | locus YOR083W, strain WHI5, hits give low values 1.01 | locus YOR106W, strain vam3, hits give low values 1.03 | locus YOR136W, strain idh2, hits give low values 0.985 | locus YOR144C, strain elg1, hits give low values 0.999 | locus YOR184W, strain ser1, hits give low values 1.03 | locus YOR231W, strain MKK1, hits give low values 0.994 | locus YOR265W, strain rbl2, hits give low values 1.02 | locus YOR270C, strain vph1, hits give low values 0.995 | locus YOR290C, strain snf2, hits give low values 0.997 | locus YOR316C, strain cot1, hits give low values 0.996 | locus YPL051W, strain arl3, hits give low values 1.01 | locus YPL078C, strain atp4, hits give low values 1.03 | locus YPL106C, strain sse1, hits give low values 0.987 | locus YPL240C, strain hsp82, hits give low values 0.999 | [6] 0.996 | locus YPL256C, strain CLN2, hits give low values 0.997 | locus YPR119W, strain clb2, hits give low values 1 | locus YPR141C, strain kar3, hits give low values 0.991 | locus YPR163C, strain tif3, hits give low values 0.992 | locus YPR167C, strain met16, hits give low values 0.995 | strain wtn01, hits give low values 0.991
